Assay results taken from PubChem BioAssay (EPA / NIEHS).
Results filed as inconclusive are left out. Calls of active or inactive are those of the source. How the source made its calls, unless noted: active means hit-call score of the fitted dose curve at least 0.9, where 1 is the maximum; inconclusive means response in the unintended direction; inactive means score below 0.9.

Key:
PGR (gene 5241) = PGR (gene 5241) (UniProt P06401); test: TOX21_PR_LUC_Followup_Antagonist: Tox21 HEK293 Progesterone Receptor (PR) Antagonism Luciferase Follow-Up Assay (AID 2283938);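 further: curve fitted upward as signal gain over DMSO baseline despite antagonist label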
Chain of PGR (gene 5241) (P06401 whole entry, looked up): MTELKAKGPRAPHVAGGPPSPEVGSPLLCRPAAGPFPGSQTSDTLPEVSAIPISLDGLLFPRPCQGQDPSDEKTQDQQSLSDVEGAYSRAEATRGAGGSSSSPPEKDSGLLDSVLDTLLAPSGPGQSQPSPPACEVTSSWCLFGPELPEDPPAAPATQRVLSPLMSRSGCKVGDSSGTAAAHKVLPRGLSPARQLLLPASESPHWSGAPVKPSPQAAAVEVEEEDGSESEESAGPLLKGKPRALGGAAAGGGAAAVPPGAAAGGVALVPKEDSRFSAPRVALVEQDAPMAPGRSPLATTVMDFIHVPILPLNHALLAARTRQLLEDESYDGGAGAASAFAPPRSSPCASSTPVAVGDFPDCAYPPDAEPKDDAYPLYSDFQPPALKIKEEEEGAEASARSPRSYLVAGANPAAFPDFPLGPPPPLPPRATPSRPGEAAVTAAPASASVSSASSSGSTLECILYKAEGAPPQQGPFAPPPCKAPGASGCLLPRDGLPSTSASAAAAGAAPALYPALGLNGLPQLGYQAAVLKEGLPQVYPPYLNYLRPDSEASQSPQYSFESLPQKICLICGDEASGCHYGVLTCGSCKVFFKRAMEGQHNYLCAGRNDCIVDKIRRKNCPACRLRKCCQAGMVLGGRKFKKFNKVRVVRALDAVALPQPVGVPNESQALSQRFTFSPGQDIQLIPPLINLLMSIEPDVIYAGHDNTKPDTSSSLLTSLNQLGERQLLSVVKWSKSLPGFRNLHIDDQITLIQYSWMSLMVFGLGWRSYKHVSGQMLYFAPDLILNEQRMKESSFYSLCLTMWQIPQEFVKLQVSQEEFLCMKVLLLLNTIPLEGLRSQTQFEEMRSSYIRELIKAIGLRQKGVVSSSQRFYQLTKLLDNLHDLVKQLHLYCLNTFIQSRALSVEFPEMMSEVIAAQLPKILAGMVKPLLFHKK
How it was run: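 Luminescence from ONE-Glo was measured 30 min after reagent addition, following 16 h exposure of HEK293-PR-A-luc cells (3,000/well, plated 5 h earlier) to DMSO-dissolved compounds at 37C; DMSO served as baseline.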

[1] = TOX21_PR_LUC_Followup_Antagonist_viability: Viability Assessment in the Tox21 HEK293 Progesterone Receptor (PR) Antagonism Luciferase Follow-Up Assay (AID 2283940)
How it was run: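 Loss of CellTiter-Glo ATP signal indicates cytotoxicity in HEK293-PR-A-luc cells grown in 10% charcoal-stripped FBS medium, seeded 3,000 per well and incubated 16 h with compound at 37C.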

[2] = TOX21_PR_LUC_Followup_Agonist_viability: Viability Assessment in the Tox21 HEK293 Progesterone Receptor (PR) Agonism Luciferase Follow-Up Assay (AID 2283941);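 further: loss of signal means cytotoxicity so actives lower viability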
How it was run: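 Seeding: HEK293-PR-A-luc, 3,000 cells/well, 5 h at 37C. Treatment: compound in DMSO, 16 h, 37C. Read: CellTiter-Glo ATP luminescence, signal loss taken as lower viability.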

THRA (gene 7067) [3] = biological target: THRA (gene 7067) (UniProt P10827); test: TOX21_TRA_COA_Agonist_Followup_ratio: Tox21 Thyroid Hormone Receptor alpha Agonism through Coactivator Recruitment Follow-Up Assay, Ratio (AID 2283948; active means hit-call score of the fitted dose curve at least 0.9, where 1 is the maximum; inactive means score below 0.9)
Chain of THRA (gene 7067) (P10827 whole entry, looked up, the tested form may be a part): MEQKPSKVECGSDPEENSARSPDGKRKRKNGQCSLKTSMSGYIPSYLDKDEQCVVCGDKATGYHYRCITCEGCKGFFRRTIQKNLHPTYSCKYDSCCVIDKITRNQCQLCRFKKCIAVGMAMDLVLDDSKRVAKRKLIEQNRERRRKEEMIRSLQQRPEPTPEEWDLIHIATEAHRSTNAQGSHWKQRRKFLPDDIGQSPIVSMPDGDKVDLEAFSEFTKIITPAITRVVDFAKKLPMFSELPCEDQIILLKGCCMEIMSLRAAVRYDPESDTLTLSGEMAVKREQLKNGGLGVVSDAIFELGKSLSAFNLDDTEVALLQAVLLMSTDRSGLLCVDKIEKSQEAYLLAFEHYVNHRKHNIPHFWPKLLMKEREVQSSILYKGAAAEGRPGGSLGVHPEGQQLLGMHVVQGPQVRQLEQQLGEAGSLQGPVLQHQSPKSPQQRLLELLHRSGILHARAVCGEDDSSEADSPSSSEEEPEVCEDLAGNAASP
How it was run: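 Cell-free TR-FRET coactivator recruitment: GST-tagged TRα LBD (2.5 nM) with 0.10% BSA was incubated with compound, then fluorescein-SRC-2 peptide (200 nM) and Tb-anti-GST antibody (2 nM) added. 520:495 nm ratio normalized to DMSO (0%) and T3 (100%).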

THRB (gene 7068) [4] = biological target: THRB (gene 7068) (UniProt P10828); test: TOX21_TRB_BLA_Agonist_Followup_ratio: Tox21 Thyroid Hormone Receptor beta Agonism Beta-lactamase (BLA) Follow-Up Assay, Ratio (AID 2283954)
Chain of THRB (gene 7068) (P10828 whole entry, looked up, the tested form may be a part): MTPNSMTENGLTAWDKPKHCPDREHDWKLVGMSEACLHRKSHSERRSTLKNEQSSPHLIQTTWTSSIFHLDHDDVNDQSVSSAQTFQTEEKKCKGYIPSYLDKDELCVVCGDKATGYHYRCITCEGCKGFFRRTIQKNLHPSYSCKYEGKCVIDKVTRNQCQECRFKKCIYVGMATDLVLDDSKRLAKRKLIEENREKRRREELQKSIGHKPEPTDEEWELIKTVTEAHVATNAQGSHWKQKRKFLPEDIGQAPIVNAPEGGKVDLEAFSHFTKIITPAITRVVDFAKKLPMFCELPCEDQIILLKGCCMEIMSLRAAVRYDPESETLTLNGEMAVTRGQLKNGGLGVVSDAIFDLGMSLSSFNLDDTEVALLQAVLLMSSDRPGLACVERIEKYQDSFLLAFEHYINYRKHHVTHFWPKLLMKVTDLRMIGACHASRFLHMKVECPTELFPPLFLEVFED
How it was run: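 Agonist mode: compounds (11-point, triplicate) incubated 18 h with HEK293T cells carrying GAL4-DBD/human TRβ-LBD and UAS-β-lactamase. Blue/green (460/530 nm) FRET ratio read after 2 h CCF4-AM loading; CellTiter-Glo viability run in the same plates.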

[5] = biological target: T1, Thyroid hormone receptor alpha (Rattus norvegicus) + Thyroid hormone receptor beta (Rattus norvegicus) (UniProt P18113+P63059); test: TOX21_TR_LUC_GH3_Agonist_Followup: Tox21 GH3 Thyroid Hormone Receptor Agonism Luciferase Follow-Up Assay (AID 2283939)
T1 sequence (P63059 whole entry, looked up): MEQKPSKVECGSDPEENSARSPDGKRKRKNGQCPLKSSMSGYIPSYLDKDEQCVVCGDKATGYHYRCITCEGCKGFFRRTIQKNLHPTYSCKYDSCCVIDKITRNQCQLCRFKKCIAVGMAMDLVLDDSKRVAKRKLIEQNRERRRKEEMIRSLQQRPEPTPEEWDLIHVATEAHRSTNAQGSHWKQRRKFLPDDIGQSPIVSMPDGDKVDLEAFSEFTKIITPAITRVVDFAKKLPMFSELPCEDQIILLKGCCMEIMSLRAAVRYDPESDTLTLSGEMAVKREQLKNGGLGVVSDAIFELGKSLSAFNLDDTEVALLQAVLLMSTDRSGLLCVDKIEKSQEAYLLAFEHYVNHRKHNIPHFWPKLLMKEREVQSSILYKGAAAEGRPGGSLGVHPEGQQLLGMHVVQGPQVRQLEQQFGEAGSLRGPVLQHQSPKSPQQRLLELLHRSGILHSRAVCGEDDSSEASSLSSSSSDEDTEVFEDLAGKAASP
T1 sequence (P18113 whole entry, looked up): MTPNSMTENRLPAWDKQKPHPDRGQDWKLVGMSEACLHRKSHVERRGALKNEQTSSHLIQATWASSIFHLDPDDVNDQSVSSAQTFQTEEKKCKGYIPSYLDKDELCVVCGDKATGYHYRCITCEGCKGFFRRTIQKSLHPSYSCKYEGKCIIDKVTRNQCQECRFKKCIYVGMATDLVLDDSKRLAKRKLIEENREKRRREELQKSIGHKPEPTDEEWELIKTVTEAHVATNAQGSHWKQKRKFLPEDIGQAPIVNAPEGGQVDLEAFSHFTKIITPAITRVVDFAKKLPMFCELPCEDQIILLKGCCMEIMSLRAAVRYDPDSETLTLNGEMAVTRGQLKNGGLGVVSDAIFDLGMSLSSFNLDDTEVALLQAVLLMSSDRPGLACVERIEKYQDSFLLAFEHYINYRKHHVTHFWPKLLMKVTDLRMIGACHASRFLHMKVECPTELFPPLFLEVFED
How it was run: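 Agonist-mode confirmatory run: 15 concentrations (5 nM to 92 uM final) on GH3 rat pituitary cells, 24 h at 37C/5% CO2, T3 as positive control. Luminescence read with ONE-Glo after 30 min.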

[6] = biological target: T1, Thyroid hormone receptor alpha (Rattus norvegicus) + Thyroid hormone receptor beta (Rattus norvegicus); test: TOX21_TR_LUC_GH3_Antagonist_Followup: Tox21 GH3 Thyroid Hormone Receptor Antagonism Luciferase Follow-Up Assay (AID 2283942)
How it was run: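 Luminescence read-out (ONE-Glo, 30 min at room temperature) in GH3 reporter cells challenged with 1.0 nM T3 final. Compounds ran at 92 uM to 5nM over 15 concentrations for 24 h; DMSO served as negative control and baseline.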

THRA (gene 7067) [7] = biological target: THRA (gene 7067) (UniProt P10827); test: TOX21_TRA_COA_Antagonist_Followup_ratio: Tox21 Thyroid Hormone Receptor alpha Antagonism through Coactivator Recruitment Follow-Up Assay, Ratio (AID 2283953)
How it was run: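 We measured antagonism of T3-type coactivator recruitment using a TR-FRET ratio (emission 520 and 495 nm) between a Tb-labelled anti-GST antibody on TRα LBD (2.5 nM) and SRC-2 peptide (200 nM). Activity was scaled between DMSO and T3 wells.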

THRB (gene 7068) [8] = biological target: THRB (gene 7068) (UniProt P10828); test: TOX21_TRB_BLA_Antagonist_Followup_ratio: Tox21 Thyroid Hormone Receptor beta Antagonism Beta-lactamase (BLA) Follow-Up Assay, Ratio (AID 2283958)
How it was run: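 Using charcoal-stripped 2% FBS medium, human TRβ-LBD/GAL4 reporter HEK293T cells received test compounds for 18 h. The endpoint is the cleaved-to-uncleaved substrate ratio (460/530 nm).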

[9] = TOX21_TRB_BLA_Antagonist_Followup_viability: Viability Assessment in the Tox21 Thyroid Hormone Receptor beta Antagonism Beta-lactamase (BLA) Follow-Up Assay (AID 2283961)
How it was run: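 ATP-based CellTiter-Glo luminescence (30 min, room temperature) run in the same wells as the TRβ-bla readout. Cells: GeneBLAzer HEK293T expressing GAL4-TRβ LBD, exposed 18 h at 37C to compounds at 11 concentrations in triplicate, stripped-serum medium.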

Compound: CC(C)C(=O)Nc1ccc([N+](=O)[O-])c(C(F)(F)F)c1
- outcome (PGR (gene 5241)): inactive
- outcome [1]: inactive
- outcome [2]: inactive

Compound: O=c1[nH]cnc2c1ncn2[C@H]1CC[C@@H](CO)O1
- outcome (THRA (gene 7067) [3]): inactive
- AC50 (THRB (gene 7068) [4]): 9.78 µM (active)

Compound: Cn1c(=O)c2[nH]cnc2n(C)c1=O
- outcome [5]: inactive
- outcome (THRA (gene 7067) [3]): inactive
- outcome (THRB (gene 7068) [4]): inactive

Compound: Cc1nccn1-c1ccc(Sc2cccc(C3(C(N)=O)CCOCC3)c2)cc1
- AC50 [6]: 32.9 µM (active)
- outcome (THRA (gene 7067) [7]): inactive
- AC50 (THRB (gene 7068) [8]): 21.5 µM (active)
- outcome [9]: inactive

Compound: NC(=O)N(O)[C@@H]1COc2cc(OCc3ccccc3)ccc21
- outcome [1]: inactive
- outcome [2]: inactive

Compound: COc1cc2c(c(OC)c1OC)-c1ccc(OC)c(=O)cc1[C@@H](NC(C)=O)CC2
- outcome [6]: inactive
- AC50 (THRB (gene 7068) [8]): 0.0894 µM (active)
- outcome [9]: inactive

Compound: Nc1ccn([C@@H]2O[C@H](CO)[C@@H](O)[C@@H]2O)c(=O)n1
- outcome [6]: inactive
- outcome [9]: inactive
